Inconclusive results are not listed. Activity calls are given as the source filed them. Calls follow the shape of the dose curve; as a rule, active = well fitted inhibition curve with a large enough effect in the signal ratio in the repeat runs (not every such curve was filed as active); inconclusive = weak or mixed curves, or effect the other way; inactive = no such curve, though single readings can be large or run the other way; the % refers to the signal ratio.
Target: Bile acid receptor (Homo sapiens) (UniProt Q96RI1)
Assay: qHTS assay to identify small molecule antagonists of the farnesoid-X-receptor (FXR) signaling pathway (AID 743217)
Conditions: HEK293T FXR-UAS-bla, beta-lactamase ratio, CDCA-stimulated, 16 h; series mostly up to 62.6 µM
Excerpt: U.S. Tox21 Program National Center for Advancing Translational Sciences [NCATS] NIH Chemical Genomics Center [NCGC] U.S. Environmental Protection Agency [EPA] National Institutes of Environmental Health Sciences [NIEHS] National Toxicology Program [NTP] U.S. Food and Drug Administration [FDA] Tox21 Assay Overview: The farnesoid-X-receptor (FXR), a nuclear hormone receptor, is highly expressed in liver, intestine, kidney and adrenal cortex. Natural ligands of FXR are the bile acids (Cholic acid, Chenodeoxy cholic acid etc). FXR is an important regulator of diverse metabolic pathways, including the bile acid homeostasis, lipid and glucose metabolisms. FXR regulates the expression of target genes by binding either as a monomer or as a heterodimer with the retinoid X receptor (RXR). Numerous studies have reported that FXR exerts protective function during cholestasis, diabetes, liver regeneration, and cancer. To identify compounds that inhibit FXR signaling, GeneBLAzer FXR-UAS-bla HEK 293T cell line (Invitrogen, Carlsbad, CA) containing a beta-lactamase reporter gene under the control of a UAS response element was used to screen the Tox21 10K compound library.
Tox21 Assay Protocol Summary: FXR-bla cells were dispensed at 5000 cells/5uL/well in 1536-well black wall/clear bottom plates using a Multidrop Combi (Thermo Fisher Scientific, Waltham, MA) dispenser. After the assay plates were incubated at 37C and 5% CO2 for 5 h, 23 nL of compounds dissolved in DMSO, positive controls or DMSO only was transferred to the assay plate by a Pintool station (Kalypsys, San Diego, CA), followed by addition of 1 uL Chenodeoxycholic acid (50 uM, final concentration in the wells). The assay plates were incubated at 37C for 16 h. After 1 uL of LiveBLAzerTM B/G FRET substrate was added using a Bioraptr Flying Reagent Dispenser (FRD) workstation (Beckman Coulter, Indianapolis, IN), the plates were incubated at room temperature for 2 h, and fluorescence intensity was measured by an Envision plate reader (PerkinElmer, Shelton, CT).

Sequence of Bile acid receptor (Homo sapiens) (Q96RI1 whole entry, looked up): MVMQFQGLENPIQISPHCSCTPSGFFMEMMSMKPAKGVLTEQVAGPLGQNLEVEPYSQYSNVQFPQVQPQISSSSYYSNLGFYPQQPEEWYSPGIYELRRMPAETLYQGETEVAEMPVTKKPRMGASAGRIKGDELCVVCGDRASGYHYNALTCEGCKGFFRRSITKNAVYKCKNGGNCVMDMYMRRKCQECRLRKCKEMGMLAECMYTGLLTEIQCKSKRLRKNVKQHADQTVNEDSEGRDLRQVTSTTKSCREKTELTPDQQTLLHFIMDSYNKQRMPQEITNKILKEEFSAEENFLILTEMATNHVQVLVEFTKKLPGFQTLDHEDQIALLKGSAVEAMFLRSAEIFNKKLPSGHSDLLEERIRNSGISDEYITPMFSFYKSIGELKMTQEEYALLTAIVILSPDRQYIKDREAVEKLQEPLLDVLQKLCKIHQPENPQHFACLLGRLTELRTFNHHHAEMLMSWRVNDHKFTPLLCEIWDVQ

SMILES	outcome
Nc1ccc(N)cc1	inactive
Cc1cc(O)ccc1Cl	inactive
C[C@H]1C(=O)O[C@@H]2CCN3CC=C(COC(=O)[C@](C)(O)[C@]1(C)O)[C@H]23	inactive
CC(C)CCCCCCOC(=O)c1ccccc1C(=O)OCCCCCCC(C)C	inactive
CSc1nnc(C(C)(C)C)c(=O)n1N	inactive
CNC(=O)O/N=C/C(C)(C)S(C)=O (stereo not given)	inactive
CNC(=O)O/N=C/C(C)(C)SC	inactive
O=C(O)C(Br)Br	inactive
O=[N+]([O-])c1ccc(Cl)c(Cl)c1	inactive
Cc1cccc(C)c1N	inactive
CNc1cnn(-c2cccc(C(F)(F)F)c2)c(=O)c1Cl	inactive
Cl[C@H]1OCCO[C@@H]1Cl	inactive
OCc1ccco1	inactive
[N-]=[N+]=CC(=O)OC[C@H](N)C(=O)O	inactive
CCOc1ccc(N)cc1	inactive
Clc1cnc(Oc2ccc(Oc3ncc(Cl)cc3Cl)cc2)c(Cl)c1	inactive
O=C(O)Cc1ccccc1	inactive
Nc1cc(Cl)cc(Cl)c1	inactive
O=C(O)C1C(C(=O)O)C2(Cl)C(Cl)=C(Cl)C1(Cl)C2(Cl)Cl (stereo not given)	inactive
Nc1cccc(Cl)c1	inactive

SMILES	outcome
Nc1nc(N)nc(NC2CC2)n1	inactive
OCCCCO	inactive
COc1nc(NC(C)C)nc(NC(C)C)n1	inactive
CCCCC(CC)C(=O)Cl (stereo not given)	inactive
CNCC(O)c1ccc(O)cc1 (stereo not given)	inactive
CC(=O)C1CCOC1=O (stereo not given)	inactive
COC(=O)Nc1cccc(OC(=O)Nc2cccc(C)c2)c1	inactive
Cc1cccc(N)c1C	inactive
Nc1ncc([N+](=O)[O-])s1	inactive
O=C(O)CCCc1ccc(N(CCCl)CCCl)cc1	inactive
CCOC(=O)CC(SP(=O)(OC)OC)C(=O)OCC (stereo not given)	inactive
Cc1cccc(C)c1NC(=O)CN1CCCC1=O	inactive
ClCCOCCCl	inactive
FC(F)(F)c1ccc(Cl)cc1	inactive
c1ccc2c(c1)CCCC2	inactive
N#CN=C(N)N	inactive
CNC(=O)Oc1cccc2ccccc12	inactive
CCCOC(=O)c1ccccc1C(=O)OCCC	inactive
C=CC(=O)OCCCCCC(C)C	inactive
COP(=S)(OC)SCN1C(=O)c2ccccc2C1=O	inactive
